In the supplement of paper PMC10849652:
The full data set covers some 8,800 targets. This sample favours those with a hit. About 0.5% of all pairs of compound and target were hits.

Key:
Assay in all cases: log2 fold change, soluble protein after heating vs DMSO (PISA); higher = thermal stabilisation; K562 lysate, 10 uM; active = over 0.2 and 3.5 SD of the protein, either way, in both replicates (recomputed)
[1] = compound: C=CC(=O)N1CCC[C@@H](n2nc(-c3ccc(Oc4ccccc4)cc3)c3c(N)ncnc32)C1 [ibrutinib]
Outline: (§1)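 Soluble protein was defined as the supernatant remaining after 21,000xg for 90 min, following pooling of heated aliquots and adjustment to 0.5% NP-40 at 4°C. Before that, crude K562 extract at 1 mg/mL protein in PBS pH 7.4 with 1 mM MgCl2 was treated with 10 μM compound for 30 min and heated for 3 min across 48°C-58°C. Quantification used TMTpro 16plex LC-MS/MS with channel sums equalised, and values are log-two fold changes in thermal stability relative to solvent controls from duplicates.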

[2] = compound: CC(=O)c1cnc2ccc(-c3cc(Cl)c(O)c(Cl)c3)nc2c1N[C@H]1CC[C@H](CN(C)C)CC1
Outline: as §1

[3] = compound: CC(C)(C)Cn1c(N)nc2ccc(-c3[nH]c(C(C)(C)C)nc3-c3ccc(F)cc3)nc21 [ralimetinib]
Outline: as §1

[4] = compound: CC(C)(O)CC(=O)NCCn1ccc2ncnc(Nc3ccc(Oc4cccc(C(F)(F)F)c4)c(Cl)c3)c21
Outline: as §1

[5] = compound: CC(C)C1=C2N=C(C=C(N2N=C1)NCC3=CC=CC=C3)NCCCCCCN
Outline: as §1

[6] = compound: CC1=C(C(CC(=O)N1)C2=CC=C(C=C2)C(F)(F)F)C(=O)NC3=C(C=C4C(=C3)C=NN4)F
Outline: as §1

[7] = compound: CC1=C(C2=C(C=C1)C(=O)C3=CC=CC=C3N2CCCN)C
Outline: as §1

[8] = compound: CC1=C(C=C(C=C1)NC(=O)C2=CC(=CC=C2)C(C)(C)C#N)NC3=CC4=C(C=C3)N=CN(C4=O)C
Outline: as §1

[9] = compound: CC1=C(C=C(C=C1)NC(=O)C2=CC(=CC=C2)N(C)C)NC(=O)C3=CC=C(C=C3)O
Outline: as §1

[10] = compound: CC1=CC=C(C=C1)SC2=C3C=C(SC3=CN=C2)C(=O)N
Outline: as §1

[11] = compound: CCCS(=O)(=O)Nc1ccc(F)c(C(=O)c2c[nH]c3ncc(-c4ccc(Cl)cc4)cc23)c1F [vemurafenib]
Outline: as §1

[12] = compound: CCCS(=O)(=O)Nc1ccc(F)c(C(=O)c2c[nH]c3ncc(Cl)cc23)c1F
Outline: as §1

[13] = compound: CCN(CCCOc1ccc2c(Nc3cc(CC(=O)Nc4cccc(F)c4)[nH]n3)ncnc2c1)CCOP(=O)(O)O [barasertib]
Outline: as §1

[14] = compound: CC[C@@H]1C(=O)N(C)c2cnc(Nc3ccc(C(=O)NC4CCN(C)CC4)cc3OC)nc2N1C1CCCC1
Outline: as §1

[15] = compound: CC[C@@H]1C(=O)N(C)c2cnc(Nc3ccc(C(=O)N[C@H]4CC[C@H](N5CCN(CC6CC6)CC5)CC4)cc3OC)nc2N1C(C)C [volasertib]
Outline: as §1

[16] = compound: CCn1c(C(=O)N(C2CC2)C2CC2)cc2c3c(ncn3C)c(Nc3cc(C)n(C)n3)nc21
Outline: as §1

[17] = compound: CCn1cc(-c2ccnc3[nH]c(-c4cccc(CN(C)C)c4)cc23)c(-c2ccc(NC(=O)N(C)C)cc2)n1
Outline: as §1

[18] = compound: CN1CCC(CNc2ccc3ncc(-c4cccc(OC(F)(F)F)c4)n3n2)CC1
Outline: as §1

[19] = compound: CN1CCN(CCOc2cc(OC3CCOCC3)c3c(Nc4c(Cl)ccc5c4OCO5)ncnc3c2)CC1 [saracatinib]
Outline: as §1

[20] = compound: CN1CCN(c2nc(C3=C(c4c[nH]c5ccccc45)C(=O)NC3=O)c3ccccc3n2)CC1 [sotrastaurin]
Outline: as §1

Measured: log2 fold change

ZDHHC18 (UniProt Q9NUE0)
Sequence of UniProt Q9NUE0 (Q9NUE0 whole entry, looked up): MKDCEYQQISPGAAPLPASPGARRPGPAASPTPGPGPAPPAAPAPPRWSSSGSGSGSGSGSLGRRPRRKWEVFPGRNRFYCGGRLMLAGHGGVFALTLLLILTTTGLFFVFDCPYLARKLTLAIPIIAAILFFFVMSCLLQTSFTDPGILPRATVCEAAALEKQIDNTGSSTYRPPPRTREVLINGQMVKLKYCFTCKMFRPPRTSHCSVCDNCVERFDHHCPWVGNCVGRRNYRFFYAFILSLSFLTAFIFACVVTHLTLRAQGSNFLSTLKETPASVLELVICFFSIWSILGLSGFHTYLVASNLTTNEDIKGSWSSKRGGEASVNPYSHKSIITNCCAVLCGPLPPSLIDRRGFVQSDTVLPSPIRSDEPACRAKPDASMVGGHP
inactive: [1] -0.103 | [2] 0.057 | [3] 0.093 | [4] -0.017 | [5] -0.137 | [6] 0.019 | [7] 0.209 | [8] -0.022 | [9] 0.073 | [10] -0.01 | [11] 0.043 | [12] 0.026 | [13] 0.016 | [14] -0.019 | [15] -0.052 | [16] -0.068 | [17] -0.138 | [18] 0.085 | [19] 0.036 | [20] 0.04

UXT isoform 2 (UniProt Q9UBK9)
Sequence of UniProt Q9UBK9 (Q9UBK9 whole entry, looked up): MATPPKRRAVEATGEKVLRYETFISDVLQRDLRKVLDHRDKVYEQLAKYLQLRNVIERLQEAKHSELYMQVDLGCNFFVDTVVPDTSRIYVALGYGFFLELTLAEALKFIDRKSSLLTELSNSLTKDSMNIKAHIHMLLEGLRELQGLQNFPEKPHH
active: [14] 0.321
inactive: [1] -0.078 | [2] -0.018 | [3] -0.063 | [4] -0.075 | [5] 0.006 | [6] -0.035 | [7] -0.091 | [8] 0 | [9] -0.015 | [10] -0.032 | [11] -0.023 | [12] 0 | [13] 0.056 | [15] -0.004 | [16] -0.088 | [17] -0.05 | [18] 0.032 | [19] 0.053 | [20] 0.001

ZHX1 (UniProt Q9UKY1)
active: [17] -0.603 | [18] 0.526
inactive: [1] -0.026 | [2] 0.015 | [3] -0.007 | [4] 0.034 | [5] 0.127 | [6] 0.109 | [7] -0.144 | [8] -0.053 | [9] 0.024 | [10] -0.013 | [11] -0.058 | [12] 0.057 | [13] 0.059 | [14] 0.144 | [15] -0.079 | [16] -0.056 | [19] 0.011 | [20] 0.029

USE1 (UniProt Q9NZ43)
inactive: [1] -0.039 | [2] -0.026 | [3] -0.095 | [4] -0.102 | [5] -0.086 | [6] 0.024 | [7] -0.025 | [8] -0.007 | [9] 0.007 | [10] 0.027 | [11] -0.071 | [12] -0.049 | [13] 0.021 | [14] 0.036 | [15] 0.04 | [16] 0.093 | [17] 0.002 | [18] -0.103 | [19] -0.02 | [20] 0.017

VPS39 (UniProt Q96JC1)
Sequence of UniProt Q96JC1 (Q96JC1 whole entry, looked up): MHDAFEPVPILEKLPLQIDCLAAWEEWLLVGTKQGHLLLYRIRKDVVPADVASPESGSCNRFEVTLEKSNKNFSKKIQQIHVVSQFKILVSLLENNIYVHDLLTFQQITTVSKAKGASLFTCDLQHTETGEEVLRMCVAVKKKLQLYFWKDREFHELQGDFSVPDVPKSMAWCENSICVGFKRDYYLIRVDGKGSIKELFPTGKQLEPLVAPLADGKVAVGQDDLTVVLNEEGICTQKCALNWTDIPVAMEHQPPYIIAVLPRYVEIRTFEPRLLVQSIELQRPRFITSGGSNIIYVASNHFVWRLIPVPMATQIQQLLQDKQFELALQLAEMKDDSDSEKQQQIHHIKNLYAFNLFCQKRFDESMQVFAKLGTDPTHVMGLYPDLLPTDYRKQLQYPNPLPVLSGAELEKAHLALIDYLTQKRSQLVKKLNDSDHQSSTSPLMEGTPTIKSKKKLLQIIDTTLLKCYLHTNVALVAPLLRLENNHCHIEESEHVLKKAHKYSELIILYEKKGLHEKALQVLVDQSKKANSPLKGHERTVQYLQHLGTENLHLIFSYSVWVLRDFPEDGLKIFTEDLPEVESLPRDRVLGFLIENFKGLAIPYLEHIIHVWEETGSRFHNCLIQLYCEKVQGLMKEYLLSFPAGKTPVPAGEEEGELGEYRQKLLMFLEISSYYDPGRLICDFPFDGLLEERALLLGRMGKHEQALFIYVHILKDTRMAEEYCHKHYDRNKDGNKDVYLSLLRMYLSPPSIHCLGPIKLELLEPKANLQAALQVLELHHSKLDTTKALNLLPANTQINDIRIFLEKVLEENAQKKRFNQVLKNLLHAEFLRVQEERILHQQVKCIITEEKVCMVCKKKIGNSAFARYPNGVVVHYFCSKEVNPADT
inactive: [1] 0 | [2] 0.021 | [3] -0.012 | [4] -0.056 | [5] -0.004 | [6] 0.014 | [7] 0 | [8] 0.016 | [9] -0.014 | [10] -0.005 | [11] -0.034 | [12] 0.014 | [13] 0.022 | [14] -0.029 | [15] -0.045 | [16] 0.001 | [18] -0.151 | [19] 0.018 | [20] -0.008
active: [17] 0.73

YWHAQ (UniProt P27348)
Sequence of UniProt P27348 (P27348 whole entry, looked up): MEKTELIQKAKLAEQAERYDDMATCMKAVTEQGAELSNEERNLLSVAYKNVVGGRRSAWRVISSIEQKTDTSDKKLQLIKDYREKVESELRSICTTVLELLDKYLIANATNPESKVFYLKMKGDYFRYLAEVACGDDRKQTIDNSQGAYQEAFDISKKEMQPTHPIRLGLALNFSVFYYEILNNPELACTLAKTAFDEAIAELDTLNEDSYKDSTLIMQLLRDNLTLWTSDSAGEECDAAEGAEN
active: [17] 0.625
inactive: [1] -0.011 | [2] -0.001 | [3] -0.007 | [4] 0.028 | [5] 0 | [6] -0.054 | [7] 0.007 | [8] -0.001 | [9] 0.01 | [10] 0.01 | [11] -0.029 | [12] 0.009 | [13] -0.023 | [14] 0.025 | [15] 0.023 | [16] -0.003 | [18] -0.092 | [19] -0.012 | [20] -0.047

UPF3B (UniProt Q9BZI7)
active: [17] -0.231
inactive: [1] -0.011 | [2] 0.024 | [3] 0.007 | [4] -0.006 | [5] -0.021 | [6] 0.018 | [7] -0.04 | [8] 0.008 | [9] -0.001 | [10] -0.003 | [11] 0.027 | [12] 0.01 | [13] -0.006 | [14] 0.026 | [15] 0.004 | [16] -0.019 | [18] 0.031 | [19] 0.005 | [20] -0.019

WDR41 (UniProt Q9HAD4)
inactive: [1] -0.163 | [2] -0.004 | [3] 0.017 | [4] 0.088 | [5] -0.015 | [6] 0.03 | [7] -0.054 | [8] 0.164 | [9] -0.049 | [10] 0.015 | [11] -0.018 | [12] 0.036 | [13] -0.07 | [14] 0.089 | [15] 0.005 | [16] 0.053 | [17] -0.032 | [18] 0.053 | [19] 0.017 | [20] 0.043

USP48 (UniProt Q86UV5)
Sequence of UniProt Q86UV5 (Q86UV5 whole entry, looked up): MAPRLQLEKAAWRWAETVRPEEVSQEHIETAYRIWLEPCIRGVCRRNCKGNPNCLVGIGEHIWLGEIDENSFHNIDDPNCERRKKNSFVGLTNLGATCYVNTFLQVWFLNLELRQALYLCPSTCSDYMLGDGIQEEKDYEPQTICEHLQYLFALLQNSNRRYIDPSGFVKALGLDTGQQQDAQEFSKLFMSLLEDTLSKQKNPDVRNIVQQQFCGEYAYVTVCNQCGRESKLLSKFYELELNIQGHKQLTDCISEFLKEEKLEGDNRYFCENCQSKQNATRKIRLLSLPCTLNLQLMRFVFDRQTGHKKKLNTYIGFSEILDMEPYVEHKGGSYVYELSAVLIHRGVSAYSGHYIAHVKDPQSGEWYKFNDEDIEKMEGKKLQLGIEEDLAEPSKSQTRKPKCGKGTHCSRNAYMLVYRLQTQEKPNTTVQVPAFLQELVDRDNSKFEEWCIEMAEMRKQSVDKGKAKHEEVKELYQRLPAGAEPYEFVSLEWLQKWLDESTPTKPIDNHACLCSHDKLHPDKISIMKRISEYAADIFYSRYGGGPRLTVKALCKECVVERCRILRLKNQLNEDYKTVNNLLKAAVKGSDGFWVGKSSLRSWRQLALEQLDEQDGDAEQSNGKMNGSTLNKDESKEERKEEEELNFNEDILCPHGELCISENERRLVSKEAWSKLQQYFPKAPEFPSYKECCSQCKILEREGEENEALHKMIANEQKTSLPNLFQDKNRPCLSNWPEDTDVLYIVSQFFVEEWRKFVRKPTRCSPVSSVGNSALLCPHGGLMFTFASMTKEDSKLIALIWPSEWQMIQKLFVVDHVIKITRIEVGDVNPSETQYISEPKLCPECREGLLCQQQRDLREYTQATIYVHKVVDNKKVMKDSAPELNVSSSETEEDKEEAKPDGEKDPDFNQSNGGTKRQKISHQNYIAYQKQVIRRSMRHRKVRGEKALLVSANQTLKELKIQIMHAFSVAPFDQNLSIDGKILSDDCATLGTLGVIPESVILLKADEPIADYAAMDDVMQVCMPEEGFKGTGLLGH
inactive: [1] -0.028 | [2] -0.224 | [3] -0.038 | [4] 0.031 | [5] -0.009 | [6] 0.018 | [7] 0 | [8] -0.039 | [9] 0.041 | [10] -0.227 | [11] 0.043 | [12] 0.074 | [13] -0.024 | [14] 0.047 | [15] -0.102 | [16] -0.057 | [18] 0.146 | [19] -0.021 | [20] -0.12
active: [17] -0.821

VPS35L (UniProt Q7Z3J2)
inactive: [1] 0.011 | [2] 0.023 | [3] -0.003 | [4] -0.032 | [5] 0.003 | [6] 0.007 | [7] 0.018 | [8] -0.021 | [9] 0.009 | [10] -0.005 | [11] 0.016 | [12] 0.002 | [13] 0.001 | [14] -0.072 | [15] -0.047 | [16] -0.004 | [17] -0.02 | [18] -0.005 | [19] 0.004 | [20] 0.046

ZNF318 (UniProt Q5VUA4)
inactive: [1] 0.022 | [2] -0.043 | [3] 0.029 | [4] -0.06 | [5] 0.014 | [6] 0.023 | [7] 0.038 | [8] -0.036 | [9] 0.046 | [10] 0.083 | [11] 0.089 | [12] 0.025 | [13] 0.077 | [14] 0.025 | [15] 0.011 | [16] -0.007 | [17] 0.086 | [18] -0.033 | [19] 0.079 | [20] 0.047

USP8 (UniProt P40818)
Sequence of UniProt P40818 (P40818 whole entry, looked up): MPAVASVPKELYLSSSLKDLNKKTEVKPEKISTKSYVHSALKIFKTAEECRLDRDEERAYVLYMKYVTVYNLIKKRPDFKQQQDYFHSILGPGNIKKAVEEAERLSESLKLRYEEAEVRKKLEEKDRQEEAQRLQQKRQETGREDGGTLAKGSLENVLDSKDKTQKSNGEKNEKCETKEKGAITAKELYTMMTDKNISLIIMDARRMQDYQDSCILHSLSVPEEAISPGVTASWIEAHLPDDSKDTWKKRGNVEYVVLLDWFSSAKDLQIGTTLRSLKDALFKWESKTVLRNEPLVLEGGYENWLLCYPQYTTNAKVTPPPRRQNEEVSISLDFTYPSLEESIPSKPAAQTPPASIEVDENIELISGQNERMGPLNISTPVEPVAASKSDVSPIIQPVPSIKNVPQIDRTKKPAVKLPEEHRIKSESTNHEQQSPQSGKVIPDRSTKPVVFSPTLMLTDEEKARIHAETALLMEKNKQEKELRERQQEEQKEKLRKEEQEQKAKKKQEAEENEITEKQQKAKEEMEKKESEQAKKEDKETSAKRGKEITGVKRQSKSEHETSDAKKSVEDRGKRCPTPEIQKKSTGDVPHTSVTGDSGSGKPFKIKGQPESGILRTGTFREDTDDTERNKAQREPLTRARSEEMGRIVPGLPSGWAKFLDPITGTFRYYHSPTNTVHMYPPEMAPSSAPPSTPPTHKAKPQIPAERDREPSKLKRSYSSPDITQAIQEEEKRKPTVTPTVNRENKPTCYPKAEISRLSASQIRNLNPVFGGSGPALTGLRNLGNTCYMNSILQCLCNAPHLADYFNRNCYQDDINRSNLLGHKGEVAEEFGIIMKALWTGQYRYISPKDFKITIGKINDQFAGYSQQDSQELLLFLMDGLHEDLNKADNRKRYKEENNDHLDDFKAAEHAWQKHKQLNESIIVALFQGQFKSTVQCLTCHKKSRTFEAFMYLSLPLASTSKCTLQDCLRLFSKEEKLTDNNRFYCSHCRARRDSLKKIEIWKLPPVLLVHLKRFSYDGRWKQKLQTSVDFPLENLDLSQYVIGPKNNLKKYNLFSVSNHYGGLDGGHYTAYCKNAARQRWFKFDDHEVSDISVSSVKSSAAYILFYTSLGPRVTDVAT
inactive: [1] 0.048 | [2] -0.009 | [3] 0 | [4] -0.014 | [5] 0.015 | [6] 0.004 | [7] -0.007 | [8] -0.001 | [9] 0.018 | [10] 0.009 | [11] 0 | [12] 0.015 | [13] 0.001 | [14] -0.008 | [15] -0.05 | [16] 0.033 | [17] -0.002 | [18] -0.063 | [19] -0.006 | [20] -0.021

USP16 (UniProt Q9Y5T5)
Sequence of UniProt Q9Y5T5 (Q9Y5T5 whole entry, looked up): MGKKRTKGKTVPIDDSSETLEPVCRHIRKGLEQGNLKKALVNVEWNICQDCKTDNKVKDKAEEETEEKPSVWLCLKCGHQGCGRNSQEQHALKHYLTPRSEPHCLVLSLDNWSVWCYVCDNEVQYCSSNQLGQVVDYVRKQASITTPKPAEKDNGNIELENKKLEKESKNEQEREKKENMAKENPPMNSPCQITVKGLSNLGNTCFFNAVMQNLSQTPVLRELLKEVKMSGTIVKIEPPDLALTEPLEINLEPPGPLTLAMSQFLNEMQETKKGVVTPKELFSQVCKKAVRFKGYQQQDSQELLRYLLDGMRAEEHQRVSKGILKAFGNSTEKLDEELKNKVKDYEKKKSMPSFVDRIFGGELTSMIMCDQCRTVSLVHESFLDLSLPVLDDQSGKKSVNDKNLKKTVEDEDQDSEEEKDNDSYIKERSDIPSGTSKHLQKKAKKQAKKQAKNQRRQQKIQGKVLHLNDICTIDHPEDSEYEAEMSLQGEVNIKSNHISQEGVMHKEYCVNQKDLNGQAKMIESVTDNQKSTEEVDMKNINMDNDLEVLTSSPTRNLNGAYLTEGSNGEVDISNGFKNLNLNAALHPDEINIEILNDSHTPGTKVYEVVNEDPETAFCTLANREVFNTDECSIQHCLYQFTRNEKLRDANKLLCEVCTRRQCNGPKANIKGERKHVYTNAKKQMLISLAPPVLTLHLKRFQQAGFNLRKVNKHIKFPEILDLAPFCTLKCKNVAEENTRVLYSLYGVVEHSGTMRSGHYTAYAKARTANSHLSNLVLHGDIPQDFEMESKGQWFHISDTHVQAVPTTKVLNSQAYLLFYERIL
inactive: [1] -0.027 | [2] -0.035 | [3] -0.001 | [4] 0.011 | [5] 0.017 | [6] 0 | [7] -0.06 | [8] -0.027 | [9] -0.012 | [10] 0.019 | [11] 0.038 | [12] 0.005 | [13] 0.016 | [14] -0.009 | [15] -0.011 | [16] 0.01 | [17] 0.039 | [18] -0.045 | [19] 0.054 | [20] 0.013

ZC3H11A (UniProt O75152)
inactive: [1] 0.025 | [2] -0.1 | [3] 0.019 | [4] -0.034 | [5] 0.025 | [6] 0.084 | [7] -0.016 | [8] 0.041 | [9] 0.041 | [10] -0.096 | [11] 0.104 | [12] 0.084 | [13] 0.055 | [14] 0.03 | [15] -0.022 | [16] 0 | [17] 0.283 | [18] -0.182 | [19] -0.016 | [20] 0.013

WDR45 isoform 2 (UniProt Q9Y484)
Sequence of UniProt Q9Y484 (Q9Y484 whole entry, looked up): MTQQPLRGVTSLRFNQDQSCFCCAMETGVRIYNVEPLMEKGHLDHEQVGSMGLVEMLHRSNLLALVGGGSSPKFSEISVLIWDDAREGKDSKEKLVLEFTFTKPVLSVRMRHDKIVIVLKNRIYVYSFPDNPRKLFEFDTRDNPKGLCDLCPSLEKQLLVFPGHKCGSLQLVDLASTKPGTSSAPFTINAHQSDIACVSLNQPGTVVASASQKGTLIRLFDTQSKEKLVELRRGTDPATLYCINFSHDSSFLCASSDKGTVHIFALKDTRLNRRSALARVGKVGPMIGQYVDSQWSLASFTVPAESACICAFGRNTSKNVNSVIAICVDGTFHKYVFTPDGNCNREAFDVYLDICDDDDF
inactive: [1] 0.018 | [2] 0.014 | [3] 0.13 | [4] 0.111 | [5] -0.008 | [6] 0.014 | [7] 0.028 | [8] -0.04 | [9] -0.014 | [10] -0.036 | [11] -0.028 | [12] 0.043 | [13] 0.005 | [14] 0.052 | [15] 0 | [16] 0.12 | [17] -0.19 | [18] 0.086 | [19] 0.01 | [20] 0.024

WDR20 isoform 7 (UniProt Q8TBZ3)
inactive: [1] 0.003 | [2] -0.001 | [3] 0.088 | [4] -0.023 | [5] -0.019 | [6] 0.087 | [7] 0.044 | [8] 0.058 | [9] -0.003 | [10] 0.014 | [11] 0.047 | [12] 0 | [13] 0.087 | [14] 0.054 | [15] -0.039 | [16] -0.017 | [17] 0.039 | [18] -0.039 | [19] 0.065 | [20] -0.036
